# Experimental data from the supplement of paper PMC10849652.
# The full data set covers some 8,800 targets. This sample favours those with a hit. About 0.5% of all pairs of compound and target were hits. Unmarked numbers belong to inactive results.
# Columns and labels:
# Test in all cases: log2 fold change, soluble protein after heating vs DMSO (PISA); higher = thermal stabilisation; K562 lysate, 10 uM; active = over 0.2 and 3.5 SD of the protein, either way, in both replicates (recomputed)
# ibrutinib = compound: C=CC(=O)N1CCC[C@@H](n2nc(-c3ccc(Oc4ccccc4)cc3)c3c(N)ncnc32)C1 [ibrutinib]
# Summary of the method: (§1)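 To prepare the extract, K562 pellets were dounce-homogenised in PBS pH 7.4 with 1 mM MgCl2, giving crude material at 1 mg/mL protein. This was treated with 10 μM compound for 30 min, then heated in aliquots for 3 min over 48°C-58°C before pooling and addition of NP-40 to 0.5% at 4°C. Centrifugation at 21,000xg for 90 min left soluble protein in the supernatant, which TMTpro 16plex LC-MS/MS quantified with equalised channel sums. Results are log-two fold changes in thermal stability compared with solvent controls, from duplicates.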
# [1] = compound: CC(=O)c1cnc2ccc(-c3cc(Cl)c(O)c(Cl)c3)nc2c1N[C@H]1CC[C@H](CN(C)C)CC1
# Summary of the method: as §1
# ralimetinib = compound: CC(C)(C)Cn1c(N)nc2ccc(-c3[nH]c(C(C)(C)C)nc3-c3ccc(F)cc3)nc21 [ralimetinib]
# Summary of the method: as §1
# [2] = compound: CC(C)(O)CC(=O)NCCn1ccc2ncnc(Nc3ccc(Oc4cccc(C(F)(F)F)c4)c(Cl)c3)c21
# Summary of the method: as §1
# [3] = compound: CC(C)C1=C2N=C(C=C(N2N=C1)NCC3=CC=CC=C3)NCCCCCCN
# Summary of the method: as §1
# [4] = compound: CC1=C(C(CC(=O)N1)C2=CC=C(C=C2)C(F)(F)F)C(=O)NC3=C(C=C4C(=C3)C=NN4)F
# Summary of the method: as §1
# [5] = compound: CC1=C(C2=C(C=C1)C(=O)C3=CC=CC=C3N2CCCN)C
# Summary of the method: as §1
# [6] = compound: CC1=C(C=C(C=C1)NC(=O)C2=CC(=CC=C2)C(C)(C)C#N)NC3=CC4=C(C=C3)N=CN(C4=O)C
# Summary of the method: as §1
# [7] = compound: CC1=C(C=C(C=C1)NC(=O)C2=CC(=CC=C2)N(C)C)NC(=O)C3=CC=C(C=C3)O
# Summary of the method: as §1
# [8] = compound: CC1=CC=C(C=C1)SC2=C3C=C(SC3=CN=C2)C(=O)N
# Summary of the method: as §1
# vemurafenib = compound: CCCS(=O)(=O)Nc1ccc(F)c(C(=O)c2c[nH]c3ncc(-c4ccc(Cl)cc4)cc23)c1F [vemurafenib]
# Summary of the method: as §1
# [9] = compound: CCCS(=O)(=O)Nc1ccc(F)c(C(=O)c2c[nH]c3ncc(Cl)cc23)c1F
# Summary of the method: as §1
# barasertib = compound: CCN(CCCOc1ccc2c(Nc3cc(CC(=O)Nc4cccc(F)c4)[nH]n3)ncnc2c1)CCOP(=O)(O)O [barasertib]
# Summary of the method: as §1
# [10] = compound: CC[C@@H]1C(=O)N(C)c2cnc(Nc3ccc(C(=O)NC4CCN(C)CC4)cc3OC)nc2N1C1CCCC1
# Summary of the method: as §1
# volasertib = compound: CC[C@@H]1C(=O)N(C)c2cnc(Nc3ccc(C(=O)N[C@H]4CC[C@H](N5CCN(CC6CC6)CC5)CC4)cc3OC)nc2N1C(C)C [volasertib]
# Summary of the method: as §1
# [11] = compound: CCn1c(C(=O)N(C2CC2)C2CC2)cc2c3c(ncn3C)c(Nc3cc(C)n(C)n3)nc21
# Summary of the method: as §1
# [12] = compound: CCn1cc(-c2ccnc3[nH]c(-c4cccc(CN(C)C)c4)cc23)c(-c2ccc(NC(=O)N(C)C)cc2)n1
# Summary of the method: as §1
# [13] = compound: CN1CCC(CNc2ccc3ncc(-c4cccc(OC(F)(F)F)c4)n3n2)CC1
# Summary of the method: as §1
# saracatinib = compound: CN1CCN(CCOc2cc(OC3CCOCC3)c3c(Nc4c(Cl)ccc5c4OCO5)ncnc3c2)CC1 [saracatinib]
# Summary of the method: as §1
# sotrastaurin = compound: CN1CCN(c2nc(C3=C(c4c[nH]c5ccccc45)C(=O)NC3=O)c3ccccc3n2)CC1 [sotrastaurin]
# Summary of the method: as §1
# Chain of UniProt Q13546 (Q13546 whole entry, looked up): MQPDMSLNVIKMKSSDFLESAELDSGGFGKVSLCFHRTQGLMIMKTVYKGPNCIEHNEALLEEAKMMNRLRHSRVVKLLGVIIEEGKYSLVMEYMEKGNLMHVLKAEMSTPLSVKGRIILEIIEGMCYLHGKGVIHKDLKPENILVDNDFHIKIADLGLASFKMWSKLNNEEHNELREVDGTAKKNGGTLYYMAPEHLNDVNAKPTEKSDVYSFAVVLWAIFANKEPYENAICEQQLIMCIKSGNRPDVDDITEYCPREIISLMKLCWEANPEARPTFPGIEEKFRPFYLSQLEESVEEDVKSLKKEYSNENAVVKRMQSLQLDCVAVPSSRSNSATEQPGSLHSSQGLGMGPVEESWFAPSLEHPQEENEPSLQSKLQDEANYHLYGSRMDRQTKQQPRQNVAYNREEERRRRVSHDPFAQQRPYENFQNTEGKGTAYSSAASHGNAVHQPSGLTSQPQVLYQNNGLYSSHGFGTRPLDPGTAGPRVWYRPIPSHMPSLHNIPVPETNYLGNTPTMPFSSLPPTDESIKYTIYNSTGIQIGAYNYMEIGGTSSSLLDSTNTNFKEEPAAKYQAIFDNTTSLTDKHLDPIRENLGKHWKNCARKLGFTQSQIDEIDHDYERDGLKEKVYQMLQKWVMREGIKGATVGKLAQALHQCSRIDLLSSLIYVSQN
# Chain of UniProt Q92878 (Q92878 whole entry, looked up): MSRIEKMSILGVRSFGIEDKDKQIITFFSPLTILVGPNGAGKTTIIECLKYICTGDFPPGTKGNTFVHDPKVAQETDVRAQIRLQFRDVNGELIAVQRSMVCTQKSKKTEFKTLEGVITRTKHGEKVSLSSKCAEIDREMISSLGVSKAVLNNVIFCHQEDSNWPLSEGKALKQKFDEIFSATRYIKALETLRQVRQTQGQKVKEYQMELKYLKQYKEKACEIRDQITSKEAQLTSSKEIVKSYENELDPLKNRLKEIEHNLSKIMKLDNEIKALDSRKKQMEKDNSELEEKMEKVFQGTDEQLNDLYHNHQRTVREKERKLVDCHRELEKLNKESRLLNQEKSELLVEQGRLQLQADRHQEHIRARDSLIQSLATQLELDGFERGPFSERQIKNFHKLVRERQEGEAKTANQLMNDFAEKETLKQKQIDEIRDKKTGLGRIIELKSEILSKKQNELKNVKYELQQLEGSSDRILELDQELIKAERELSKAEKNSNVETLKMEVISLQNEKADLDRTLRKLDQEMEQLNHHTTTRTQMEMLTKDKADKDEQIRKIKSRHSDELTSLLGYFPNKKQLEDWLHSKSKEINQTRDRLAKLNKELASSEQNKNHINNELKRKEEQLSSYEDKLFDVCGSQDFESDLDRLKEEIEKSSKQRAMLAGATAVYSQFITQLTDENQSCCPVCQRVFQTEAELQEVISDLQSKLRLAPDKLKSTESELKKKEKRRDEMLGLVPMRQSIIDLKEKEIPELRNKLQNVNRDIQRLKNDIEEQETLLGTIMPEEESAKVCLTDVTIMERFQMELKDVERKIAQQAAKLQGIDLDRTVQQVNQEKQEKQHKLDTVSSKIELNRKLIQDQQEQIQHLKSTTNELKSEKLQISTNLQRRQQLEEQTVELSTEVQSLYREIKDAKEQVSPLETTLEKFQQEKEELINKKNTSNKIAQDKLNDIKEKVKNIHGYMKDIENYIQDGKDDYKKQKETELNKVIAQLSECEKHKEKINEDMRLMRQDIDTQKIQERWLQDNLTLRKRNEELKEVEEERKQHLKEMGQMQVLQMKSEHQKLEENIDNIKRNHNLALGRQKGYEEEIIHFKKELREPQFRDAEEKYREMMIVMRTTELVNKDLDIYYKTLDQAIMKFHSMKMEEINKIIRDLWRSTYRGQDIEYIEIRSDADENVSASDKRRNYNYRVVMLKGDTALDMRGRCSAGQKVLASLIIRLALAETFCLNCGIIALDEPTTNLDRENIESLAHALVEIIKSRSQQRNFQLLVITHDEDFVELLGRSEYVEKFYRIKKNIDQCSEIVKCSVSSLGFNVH
# Chain of UniProt Q14644 (Q14644 whole entry, looked up): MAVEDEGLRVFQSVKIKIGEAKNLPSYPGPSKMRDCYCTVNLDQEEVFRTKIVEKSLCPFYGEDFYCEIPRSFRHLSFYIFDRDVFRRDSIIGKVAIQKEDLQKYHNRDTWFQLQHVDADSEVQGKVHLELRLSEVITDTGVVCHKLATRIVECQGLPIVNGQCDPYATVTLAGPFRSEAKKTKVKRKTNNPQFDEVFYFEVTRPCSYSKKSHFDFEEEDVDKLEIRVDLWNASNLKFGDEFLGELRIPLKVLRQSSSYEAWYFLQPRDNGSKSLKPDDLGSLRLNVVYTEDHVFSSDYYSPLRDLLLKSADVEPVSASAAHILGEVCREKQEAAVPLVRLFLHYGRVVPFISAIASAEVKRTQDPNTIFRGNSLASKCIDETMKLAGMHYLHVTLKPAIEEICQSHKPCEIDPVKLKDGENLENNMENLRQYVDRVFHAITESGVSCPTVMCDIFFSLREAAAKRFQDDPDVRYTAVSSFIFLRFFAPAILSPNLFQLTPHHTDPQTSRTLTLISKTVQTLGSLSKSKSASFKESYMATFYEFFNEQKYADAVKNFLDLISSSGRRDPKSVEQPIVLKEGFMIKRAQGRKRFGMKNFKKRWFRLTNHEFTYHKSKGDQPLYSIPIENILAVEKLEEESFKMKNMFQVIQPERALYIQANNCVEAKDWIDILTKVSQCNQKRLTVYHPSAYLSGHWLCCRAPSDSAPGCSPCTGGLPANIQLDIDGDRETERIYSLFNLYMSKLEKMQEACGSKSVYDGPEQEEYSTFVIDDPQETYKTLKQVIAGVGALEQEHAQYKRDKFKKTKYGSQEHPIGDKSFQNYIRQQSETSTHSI
# Chain of UniProt Q8IZV5 (Q8IZV5 whole entry, looked up): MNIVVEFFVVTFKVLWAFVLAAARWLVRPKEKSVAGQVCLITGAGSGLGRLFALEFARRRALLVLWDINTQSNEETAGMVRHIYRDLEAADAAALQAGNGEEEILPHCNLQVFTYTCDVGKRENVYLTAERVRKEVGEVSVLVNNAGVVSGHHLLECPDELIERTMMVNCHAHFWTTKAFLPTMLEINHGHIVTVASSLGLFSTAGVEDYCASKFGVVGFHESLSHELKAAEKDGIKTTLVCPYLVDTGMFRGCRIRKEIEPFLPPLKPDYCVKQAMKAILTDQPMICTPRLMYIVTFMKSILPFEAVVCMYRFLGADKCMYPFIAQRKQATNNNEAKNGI
# Chain of UniProt O75150 (O75150 whole entry, looked up): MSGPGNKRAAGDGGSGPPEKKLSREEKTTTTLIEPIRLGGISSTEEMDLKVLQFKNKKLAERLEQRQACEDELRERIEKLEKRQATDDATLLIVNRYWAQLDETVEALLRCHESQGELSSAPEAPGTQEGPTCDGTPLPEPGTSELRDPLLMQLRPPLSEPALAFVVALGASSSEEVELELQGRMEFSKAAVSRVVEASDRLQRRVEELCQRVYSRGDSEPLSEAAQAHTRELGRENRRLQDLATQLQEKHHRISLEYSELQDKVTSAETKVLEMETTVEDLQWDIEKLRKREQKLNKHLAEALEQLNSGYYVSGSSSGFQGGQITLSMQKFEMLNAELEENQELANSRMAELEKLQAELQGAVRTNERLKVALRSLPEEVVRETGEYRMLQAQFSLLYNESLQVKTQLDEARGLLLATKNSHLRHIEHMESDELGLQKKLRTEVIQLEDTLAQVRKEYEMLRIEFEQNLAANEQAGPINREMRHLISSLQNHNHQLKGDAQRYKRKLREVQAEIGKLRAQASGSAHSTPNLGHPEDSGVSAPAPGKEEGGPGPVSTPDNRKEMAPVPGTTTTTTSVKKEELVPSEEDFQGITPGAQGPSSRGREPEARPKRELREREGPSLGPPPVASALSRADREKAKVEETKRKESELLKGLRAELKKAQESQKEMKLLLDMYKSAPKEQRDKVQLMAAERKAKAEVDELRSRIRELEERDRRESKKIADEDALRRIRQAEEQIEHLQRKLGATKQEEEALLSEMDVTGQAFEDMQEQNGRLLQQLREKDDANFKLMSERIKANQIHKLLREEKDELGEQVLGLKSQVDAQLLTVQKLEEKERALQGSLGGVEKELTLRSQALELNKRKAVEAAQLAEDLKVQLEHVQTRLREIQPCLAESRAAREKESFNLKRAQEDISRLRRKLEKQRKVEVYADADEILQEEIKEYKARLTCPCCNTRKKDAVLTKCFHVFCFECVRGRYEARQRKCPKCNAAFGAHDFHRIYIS
# Chain of UniProt P31949 (P31949 whole entry, looked up): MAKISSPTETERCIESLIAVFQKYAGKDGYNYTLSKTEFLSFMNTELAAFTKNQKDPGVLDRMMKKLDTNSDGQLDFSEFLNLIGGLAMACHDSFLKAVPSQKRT
# Chain of UniProt Q9BWF3 (Q9BWF3 whole entry, looked up): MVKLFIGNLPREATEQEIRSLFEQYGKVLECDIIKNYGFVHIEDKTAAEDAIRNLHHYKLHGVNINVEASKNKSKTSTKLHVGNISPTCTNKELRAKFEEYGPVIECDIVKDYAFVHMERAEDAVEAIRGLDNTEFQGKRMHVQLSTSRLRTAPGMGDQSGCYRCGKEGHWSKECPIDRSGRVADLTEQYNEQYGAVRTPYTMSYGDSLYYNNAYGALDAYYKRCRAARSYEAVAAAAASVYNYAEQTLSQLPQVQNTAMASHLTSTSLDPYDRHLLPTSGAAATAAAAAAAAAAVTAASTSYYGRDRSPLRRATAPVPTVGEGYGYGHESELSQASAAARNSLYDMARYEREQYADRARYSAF
# Chain of UniProt O00767 (O00767 whole entry, looked up): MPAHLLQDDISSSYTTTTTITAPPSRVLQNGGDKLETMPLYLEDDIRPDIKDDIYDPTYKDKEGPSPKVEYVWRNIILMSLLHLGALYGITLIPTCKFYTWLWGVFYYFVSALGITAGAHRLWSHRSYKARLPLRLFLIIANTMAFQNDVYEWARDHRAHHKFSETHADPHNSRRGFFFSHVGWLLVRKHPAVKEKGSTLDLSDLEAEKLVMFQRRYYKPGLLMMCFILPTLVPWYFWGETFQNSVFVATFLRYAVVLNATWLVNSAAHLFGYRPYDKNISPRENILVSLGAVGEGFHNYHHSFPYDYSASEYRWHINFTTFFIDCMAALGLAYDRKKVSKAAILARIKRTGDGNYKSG
Target,log2 fold change (ibrutinib),log2 fold change [1],log2 fold change (ralimetinib),log2 fold change [2],log2 fold change [3],log2 fold change [4],log2 fold change [5],log2 fold change [6],log2 fold change [7],log2 fold change [8],log2 fold change (vemurafenib),log2 fold change [9],log2 fold change (barasertib),log2 fold change [10],log2 fold change (volasertib),log2 fold change [11],log2 fold change [12],log2 fold change [13],log2 fold change (saracatinib),log2 fold change (sotrastaurin)
RBM4 (UniProt Q9BWF3),0.006,0.021,0.008,-0.014,0.023,0.028,0.005,-0.154,0.025,-0.004,-0.013,-0.042,0.023,-0.053,-0.032,0.045,0.344 (active),-0.044,-0.013,-0.015
RNF40 (UniProt O75150),0.048,-0.014,0.033,-0.015,-0.023,0.007,-0.01,-0.001,-0.006,0.004,0.001,0.008,0.043,-0.005,-0.047,0.002,0.011,-0.033,0.033,-0.012
RIPK1 (UniProt Q13546),-0.02,-0.025,-0.009,-0.011,0.018,0.001,-0.013,0.001,-0.02,0.003,-0.053,0.027,0.01,-0.026,-0.066,0.027,-0.019,-0.013,0.016,-0.045
RPS18 (UniProt P62269),-0.016,0.01,-0.006,-0.02,0.008,-0.037,-0.1,0,-0.006,-0.012,0.006,0.022,-0.007,-0.014,0.018,0.009,-0.219 (active),0.063,0.002,0
RPL31 (UniProt P62899),-0.031,-0.011,0.009,-0.022,0.003,-0.06,-0.043,-0.013,-0.021,0.016,0.01,0.004,0.004,0.006,-0.005,-0.013,-0.043,-0.005,0.024,0.014
RBBP7 isoform 2 (UniProt Q16576),0.016,0.043,0.062,0.042,-0.028,-0.029,0.011,-0.002,-0.001,0.034,-0.064,-0.007,-0.042,-0.057,0.022,0.047,-0.274 (active),0.088,0.001,0.032
RTN4IP1 (UniProt Q8WWV3),0.073,0.02,0.012,0.028,-0.042,-0.398 (active),-0.011,-0.008,-0.015,-0.033,-0.02,0.047,-0.049,-0.018,-0.014,-0.007,0.058,-0.106,-0.048,0.015
RDH10 (UniProt Q8IZV5),0.016,-0.015,0.04,-0.013,0.03,-0.007,-0.033,-0.045,-0.034,-0.016,0.054,0.032,0.027,-0.011,0.035,-0.072,-0.067,0.062,-0.035,-0.006
SCD (UniProt O00767),-0.06,-0.053,0.059,-0.009,-0.052,0.032,0.047,0.02,-0.085,-0.128,-0.03,0.111,0.042,0.006,0.098,-0.082,-0.504 (active),0.212,0.071,0.084
RASA3 (UniProt Q14644),0,-0.031,-0.012,-0.054,0.02,-0.048,0.031,-0.026,-0.018,-0.078,-0.008,0.009,0.107,-0.1,-0.082,-0.058,0.105,0.298,-0.003,0.048
S100A11 (UniProt P31949),-0.011,-0.049,-0.009,-0.017,-0.02,-0.024,0.003,0.058,0.028,0.037,0.005,-0.015,0.008,0.037,0.098,0.004,-0.008,-0.052,0.023,-0.036
RAD50 isoform 2 (UniProt Q92878),0.002,-0.01,0.01,0.018,0,-0.001,0.03,0,0.017,-0.006,0.004,0.013,0.025,-0.011,-0.047,0.039,-0.024,-0.024,0,0.036
RCOR3 isoform 3 (UniProt Q9P2K3),-0.009,-0.03,0.014,-0.004,0.011,0,0.002,-0.038,0.002,-0.011,-0.03,-0.01,-0.003,-0.001,-0.012,0.029,-0.017,0.003,0.03,-0.015
SEH1L isoform 1 (UniProt Q96EE3),0.013,-0.024,-0.011,-0.008,0.005,-0.021,-0.014,0.015,0.017,-0.014,-0.029,-0.001,0.004,0.069,0.216 (active),-0.015,-0.022,0.021,-0.005,-0.01
SEC13 isoform 3 (UniProt P55735),-0.084,-0.025,0.024,-0.01,-0.015,-0.005,0.034,-0.032,0.031,-0.014,-0.001,-0.004,-0.031,-0.013,0.007,0.003,0.507 (active),-0.042,-0.027,-0.015
RABGGTB (UniProt P53611),-0.017,-0.042,0.018,-0.052,0.015,-0.002,-0.006,-0.013,0.048,0.013,-0.022,0.058,0.096,-0.034,0.008,-0.031,0.151,-0.033,-0.017,0.037
